Experimental data as given in the supplement of paper PMC8728848.
Shown is part of a subset that was picked to be rich in the strongest signals.

Experiments:
Assay in all cases: glycan array binding signal (z-score within array); higher = stronger binding
Settings in all cases: glycan notation: IUPAC condensed, linker removed
Fuc(a1-2)Gal(b1-3)GlcNAc = biological target: Fuc(a1-2)Gal(b1-3)GlcNAc
How it was run: (§1)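 Glycan array data were curated from 3228 arrays in the Consortium for Functional Glycomics database and kept only where the protein sequence was available. Glycan names were converted to IUPAC-condensed notation, and columns mapping to the same glycan were averaged. The binding signal is a within-array Z-score, averaged across arrays of the same protein sequence at different concentrations or buffers and across linkers. Negative Z-scores can be read as non-binding.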

[1] = biological target: Fuc(a1-2)Gal(b1-3)GlcNAc6S
How it was run: as §1

Fuc(a1-2)Gal(b1-4)Glc = biological target: Fuc(a1-2)Gal(b1-4)Glc
How it was run: as §1

[2] = biological target: Fuc(a1-2)Gal(b1-4)GlcNAc(b1-3)GalNAc
How it was run: as §1

[3] = biological target: Fuc(a1-2)Gal(b1-4)[Fuc(a1-3)]GlcNAc(b1-2)[Fuc(a1-2)Gal(b1-4)[Fuc(a1-3)]GlcNAc(b1-4)]Man(a1-3)[Fuc(a1-2)Gal(b1-4)[Fuc(a1-3)]GlcNAc(b1-2)Man(a1-6)]Man(b1-4)GlcNAc(b1-4)GlcNAc
How it was run: as §1

[4] = biological target: Fuc(a1-2)Gal6S(b1-3)GlcNAc
How it was run: as §1

[5] = biological target: Fuc(a1-2)[GalNAc(a1-3)]Gal(b1-3)GlcNAc(b1-2)Man(a1-3)[Fuc(a1-2)[GalNAc(a1-3)]Gal(b1-3)GlcNAc(b1-2)Man(a1-6)]Man(b1-4)GlcNAc(b1-4)GlcNAc
How it was run: as §1

[6] = biological target: Fuc(a1-2)[GalNAc(b1-3)]Gal
How it was run: as §1

[7] = biological target: Fuc(a1-3)[Gal(b1-4)]GlcNAc(b1-3)Gal(b1-4)[Fuc(a1-3)]GlcNAc(b1-3)Gal(b1-4)[Fuc(a1-3)]GlcNAc
How it was run: as §1

[8] = biological target: Fuc(a1-3)[Gal3S(b1-4)]Glc
How it was run: as §1

[9] = biological target: Fuc(a1-3)[GalNAc(b1-4)]GlcNAc6S
How it was run: as §1

[10] = biological target: Gal(a1-3)Gal(b1-4)GlcNAc(b1-2)Man
How it was run: as §1

[11] = biological target: Gal(a1-3)[Gal(a1-4)]Gal(b1-4)GlcNAc
How it was run: as §1

[12] = biological target: Gal(b1-3)GalNAc(a1-3)[Fuc(a1-2)]Gal(b1-4)Glc
How it was run: as §1

[13] = biological target: Gal(b1-3)GlcNAc(b1-2)Man(a1-3)[Gal(b1-3)GlcNAc(b1-2)Man(a1-6)]Man(b1-4)GlcNAc(b1-4)[Fuc(a1-6)]GlcNAc
How it was run: as §1

[14] = biological target: Gal(b1-3)GlcNAc(b1-2)Man(a1-3)[GlcNAc(b1-4)][Gal(b1-3)GlcNAc(b1-2)Man(a1-6)]Man(b1-4)GlcNAc(b1-4)GlcNAc
How it was run: as §1

[15] = biological target: Gal(b1-3)GlcNAc(b1-3)Gal(b1-4)GlcNAc(b1-3)Gal(b1-4)GlcNAc(b1-2)[Gal(b1-3)GlcNAc(b1-3)Gal(b1-4)GlcNAc(b1-3)Gal(b1-4)GlcNAc(b1-6)]Man(a1-6)[Gal(b1-3)GlcNAc(b1-3)Gal(b1-4)GlcNAc(b1-3)Gal(b1-4)GlcNAc(b1-2)Man(a1-3)]Man(b1-4)GlcNAc(b1-4)[Fuc(a1-6)]GlcNAc
How it was run: as §1

[16] = biological target: Gal(b1-3)GlcNAc(b1-3)GalNAc
How it was run: as §1

[17] = biological target: Gal(b1-3)GlcNAc(b1-6)[Gal(b1-3)]GalNAc
How it was run: as §1

[18] = biological target: Gal(b1-4)GlcNAc(b1-2)Man(a1-3)[Gal(b1-4)GlcNAc(b1-2)Man(a1-6)]Man(b1-4)GlcNAc(b1-4)GlcNAc
How it was run: as §1

[19] = biological target: Gal(b1-4)GlcNAc(b1-2)Man(a1-3)[GlcNAc(b1-2)Man(a1-6)]Man(b1-4)GlcNAc(b1-4)GlcNAc
How it was run: as §1

[20] = biological target: Gal(b1-4)GlcNAc(b1-3)Gal(b1-4)GlcNAc
How it was run: as §1

Gal3S(b1-3)GalNAc = biological target: Gal3S(b1-3)GalNAc
How it was run: as §1

Gal6S(b1-3)GlcNAc = biological target: Gal6S(b1-3)GlcNAc
How it was run: as §1

Gal6S(b1-4)GlcNAc = biological target: Gal6S(b1-4)GlcNAc
How it was run: as §1

GalNAc(a1-3)GalNAc = biological target: GalNAc(a1-3)GalNAc
How it was run: as §1

[21] = biological target: GalNAc(a1-3)GalNAc(b1-3)Gal(a1-4)Gal(b1-4)Glc
How it was run: as §1

[22] = biological target: GalNAc(b1-3)Gal(a1-4)Gal(b1-4)GlcNAc(b1-3)Gal(b1-4)Glc
How it was run: as §1

[23] = biological target: GlcNAc(b1-3)Gal(b1-4)GlcNAc(b1-2)Man(a1-3)[GlcNAc(b1-3)Gal(b1-4)GlcNAc(b1-2)Man(a1-6)]Man(b1-4)GlcNAc(b1-4)GlcNAc
How it was run: as §1

[24] = biological target: GlcNAc(b1-3)Gal(b1-4)GlcNAc(b1-3)Gal(b1-4)GlcNAc(b1-3)Gal(b1-4)GlcNAc(b1-3)Gal(b1-4)GlcNAc(b1-2)[GlcNAc(b1-3)Gal(b1-4)GlcNAc(b1-3)Gal(b1-4)GlcNAc(b1-3)Gal(b1-4)GlcNAc(b1-3)Gal(b1-4)GlcNAc(b1-6)]Man(a1-6)[GlcNAc(b1-3)Gal(b1-4)GlcNAc(b1-3)Gal(b1-4)GlcNAc(b1-3)Gal(b1-4)GlcNAc(b1-3)Gal(b1-4)GlcNAc(b1-2)Man(a1-3)]Man(b1-4)GlcNAc(b1-4)[Fuc(a1-6)]GlcNAc
How it was run: as §1

Kdn(a2-3)Gal(b1-4)GlcNAc = biological target: Kdn(a2-3)Gal(b1-4)GlcNAc
How it was run: as §1

Man(a1-2)Man(a1-3)Man = biological target: Man(a1-2)Man(a1-3)Man
How it was run: as §1

[25] = biological target: Man(a1-2)Man(a1-3)[Man(a1-2)Man(a1-6)]Man(a1-6)[Man(a1-2)Man(a1-2)Man(a1-3)]Man(b1-4)GlcNAc(b1-4)GlcNAc
How it was run: as §1

[26] = biological target: Neu5Ac(a2-3)Gal(b1-3)GalNAc(b1-3)Gal(a1-4)Gal(b1-4)Glc
How it was run: as §1

[27] = biological target: Neu5Ac(a2-3)Gal(b1-4)GlcNAc
How it was run: as §1

[28] = biological target: Neu5Ac(a2-3)Gal(b1-4)GlcNAc(b1-2)Man(a1-3)[GlcNAc(b1-4)][Neu5Ac(a2-3)Gal(b1-4)GlcNAc(b1-2)Man(a1-6)]Man(b1-4)GlcNAc(b1-4)GlcNAc
How it was run: as §1

[29] = biological target: Neu5Ac(a2-3)Gal(b1-4)GlcNAc(b1-2)Man(a1-3)[Neu5Ac(a2-3)Gal(b1-4)GlcNAc(b1-2)Man(a1-6)]Man(b1-4)GlcNAc(b1-4)GlcNAc
How it was run: as §1

[30] = biological target: Neu5Ac(a2-3)Gal(b1-4)[Fuc(a1-3)]GlcNAc6S
How it was run: as §1

Neu5Ac(a2-3)GalNAc = biological target: Neu5Ac(a2-3)GalNAc
How it was run: as §1

Neu5Ac(a2-6)Gal = biological target: Neu5Ac(a2-6)Gal
How it was run: as §1

[31] = biological target: Neu5Ac(a2-6)Gal(b1-4)GlcNAc(b1-2)Man(a1-6)[Man(a1-3)]Man(b1-4)GlcNAc(b1-4)GlcNAc
How it was run: as §1

[32] = biological target: Neu5Ac(a2-6)Gal(b1-4)GlcNAc(b1-2)[Neu5Ac(a2-6)Gal(b1-4)GlcNAc(b1-4)]Man(a1-3)[GlcNAc(b1-4)][Neu5Ac(a2-6)Gal(b1-4)GlcNAc(b1-2)[Neu5Ac(a2-6)Gal(b1-4)GlcNAc(b1-6)]Man(a1-6)]Man(b1-4)GlcNAc(b1-4)GlcNAc
How it was run: as §1

[33] = biological target: Neu5Ac(a2-6)Gal(b1-4)GlcNAc(b1-2)[Neu5Ac(a2-6)Gal(b1-4)GlcNAc(b1-4)]Man(a1-3)[GlcNAc(b1-4)][Neu5Ac(a2-6)Gal(b1-4)GlcNAc(b1-4)Man(a1-6)]Man(b1-4)GlcNAc(b1-4)GlcNAc
How it was run: as §1

[34] = biological target: Neu5Ac(a2-6)Gal(b1-4)GlcNAc(b1-3)Gal(b1-4)GlcNAc(b1-3)Gal(b1-4)GlcNAc(b1-2)Man(a1-3)[Neu5Ac(a2-6)Gal(b1-4)GlcNAc(b1-3)Gal(b1-4)GlcNAc(b1-3)Gal(b1-4)GlcNAc(b1-2)Man(a1-6)]GalNAc
How it was run: as §1

[35] = biological target: Neu5Ac(a2-6)Gal(b1-4)GlcNAc(b1-3)[Neu5Ac(a2-6)Gal(b1-4)GlcNAc(b1-6)]GalNAc
How it was run: as §1

[36] = biological target: Neu5Gc(a2-3)Gal(b1-4)[Fuc(a1-3)]GlcNAc
How it was run: as §1

B1: B3GalT2 (Rattus norvegicus) (protein)
chain: LMLQWRRRHCCFAKMSWNAKRSLFRTHLMGVLSLVFLFAMFLFFNHHDWLPGRPGFKENPVTYTFRGFRSTKTETNQSSLRNIWKEVVPQTLRPQTATNSNNTELSPQGVTGLENTLSANGSIYNEKGTGHPNSYHFKYIINEPEKCQEKSPFLILLIAAEPGQIEARRAIRQTWGNETLAPGIQITRIFLLGISIKLNGYLQHAIQEESIQYHDIIQQEYLDTYYNLTIKTLMGMNWVATYCPHTPYVMKTDSDMFVNTEYLIHKLLKPDLPPRHNYFTGYLMRGYAPNRNKDSKWYMPPDLYPSERYPVFCSGTGYVFSGDLAEKIFKVSLGIRRLHLEDVYVGICLAKLRVDPVPPPNEFVFNHWRVSYSSCKYSHLITSHQFQPSELIKYWNHLQQNKHNACVNAAKEKAGRYRHRKLH
glycan array binding signal (z-score) (Fuc(a1-2)Gal(b1-3)GlcNAc): 0.359 | glycan array binding signal (z-score) [1]: -0.012 | glycan array binding signal (z-score) (Fuc(a1-2)Gal(b1-4)Glc): -0.322 | glycan array binding signal (z-score) [2]: 0.324 | glycan array binding signal (z-score) [3]: -0.914 | glycan array binding signal (z-score) [4]: 0.207 | glycan array binding signal (z-score) [5]: -0.832 | glycan array binding signal (z-score) [6]: 3.23 | glycan array binding signal (z-score) [7]: -0.328 | glycan array binding signal (z-score) [8]: 0.499 | glycan array binding signal (z-score) [9]: 2.41 | glycan array binding signal (z-score) [10]: -0.684 | glycan array binding signal (z-score) [11]: 0.28 | glycan array binding signal (z-score) [12]: -0.035 | glycan array binding signal (z-score) [13]: -0.68 | glycan array binding signal (z-score) [14]: -0.55 | glycan array binding signal (z-score) [15]: 2.97 | glycan array binding signal (z-score) [16]: 0.129 | glycan array binding signal (z-score) [17]: 0.217 | glycan array binding signal (z-score) [18]: -0.8 | glycan array binding signal (z-score) [19]: -0.763 | glycan array binding signal (z-score) [20]: 0.439 | glycan array binding signal (z-score) (Gal3S(b1-3)GalNAc): 0.283 | glycan array binding signal (z-score) (Gal6S(b1-3)GlcNAc): 2.69 | glycan array binding signal (z-score) (Gal6S(b1-4)GlcNAc): -0.022 | glycan array binding signal (z-score) (GalNAc(a1-3)GalNAc): -0.798 | glycan array binding signal (z-score) [21]: -0.606 | glycan array binding signal (z-score) [22]: -0.596 | glycan array binding signal (z-score) [23]: -0.524 | glycan array binding signal (z-score) [24]: -1.04 | glycan array binding signal (z-score) (Kdn(a2-3)Gal(b1-4)GlcNAc): 2.76 | glycan array binding signal (z-score) (Man(a1-2)Man(a1-3)Man): 0.139 | glycan array binding signal (z-score) [25]: -0.337 | glycan array binding signal (z-score) [26]: -0.318 | glycan array binding signal (z-score) [27]: 1.9 | glycan array binding signal (z-score) [28]: 0.483 | glycan array binding signal (z-score) [29]: 1.88 | glycan array binding signal (z-score) [30]: 0.576 | glycan array binding signal (z-score) (Neu5Ac(a2-3)GalNAc): 2.8 | glycan array binding signal (z-score) (Neu5Ac(a2-6)Gal): 2.53 | glycan array binding signal (z-score) [31]: 0.005 | glycan array binding signal (z-score) [32]: 2.01 | glycan array binding signal (z-score) [33]: 1.82 | glycan array binding signal (z-score) [34]: 2.1 | glycan array binding signal (z-score) [35]: -1.14 | glycan array binding signal (z-score) [36]: -0.164
